# From publication PMC7862700, “An all-to-all approach to the identification of sequence-specific readers for epigenetic DNA modifications on cytosine”
# Key:
# Assay in all cases: DAPPL (digital affinity profiling via proximity ligation, sequencing); 10 mM Tris-HCl pH 7.5, 50 mM NaCl, 1 mM DTT, 4% glycerol, room temperature, 30 min; GST-TFs on glutathione beads, 16-mer random dsDNA library, 0.1% formaldehyde crosslink after washing; high values mean tight binding
# FLI1 = target: T1, FLI1 (Homo sapiens, UniProt Q01543 1-452); settings: protein: recombinant; tags: N-terminal GST; dsDNA, one strand shown
# T1 sequence: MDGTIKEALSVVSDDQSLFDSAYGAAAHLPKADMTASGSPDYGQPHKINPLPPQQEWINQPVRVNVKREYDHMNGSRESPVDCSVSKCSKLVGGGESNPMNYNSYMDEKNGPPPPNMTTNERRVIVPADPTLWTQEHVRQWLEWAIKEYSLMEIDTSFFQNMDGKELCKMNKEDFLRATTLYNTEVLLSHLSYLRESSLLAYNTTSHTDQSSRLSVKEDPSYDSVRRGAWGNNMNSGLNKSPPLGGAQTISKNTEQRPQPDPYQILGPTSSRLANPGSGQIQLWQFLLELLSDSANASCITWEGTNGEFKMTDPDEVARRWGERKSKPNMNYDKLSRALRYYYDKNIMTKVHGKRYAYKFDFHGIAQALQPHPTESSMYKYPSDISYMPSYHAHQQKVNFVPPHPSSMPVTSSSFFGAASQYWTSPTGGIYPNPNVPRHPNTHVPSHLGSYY
# How it was run: (§1)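 In yeast, human transcription factors were expressed with a GST fusion, then pulled down on glutathione beads and given DNA barcodes. Pooled with a tag-only sample, they were exposed to 200 nmole of a 16-mer random double-stranded DNA library (Tris/NaCl/DTT/glycerol buffer, room temperature, 30 min), washed, crosslinked with 0.1% formaldehyde, proximity-ligated using BsaI/T4 ligase for 1 h at 37 °C, PCR-amplified and read on an Illumina NextSeq500. Each hexamer's frequency of reads for a factor, divided by the matching frequency for the tag-only sample, gives the binding signal.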
# SPI1 = SPI1 (Homo sapiens, UniProt P17947 1-270); settings: protein: recombinant; tags: N-terminal GST; dsDNA, one strand shown
# How it was run: as §1
# FEV = target: T2, FEV (Homo sapiens, UniProt Q99581 1-238); settings: protein: recombinant; tags: N-terminal GST; dsDNA, one strand shown
# T2 sequence: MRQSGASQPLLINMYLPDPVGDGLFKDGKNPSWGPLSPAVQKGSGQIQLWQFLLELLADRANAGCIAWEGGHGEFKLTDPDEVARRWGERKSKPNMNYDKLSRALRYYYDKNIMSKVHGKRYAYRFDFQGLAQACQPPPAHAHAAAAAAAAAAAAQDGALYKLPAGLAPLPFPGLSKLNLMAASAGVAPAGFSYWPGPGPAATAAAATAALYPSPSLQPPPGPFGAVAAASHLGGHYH
# How it was run: as §1
# HSF1 = HSF1 (Homo sapiens, UniProt Q00613 1-529); settings: protein: recombinant; tags: N-terminal GST; chain copies: 3; dsDNA, one strand shown
# How it was run: as §1
# ETV2 = target: T3, ETV2 (Homo sapiens, UniProt O00321 1-342); settings: protein: recombinant; tags: N-terminal GST; dsDNA, one strand shown
# T3 sequence: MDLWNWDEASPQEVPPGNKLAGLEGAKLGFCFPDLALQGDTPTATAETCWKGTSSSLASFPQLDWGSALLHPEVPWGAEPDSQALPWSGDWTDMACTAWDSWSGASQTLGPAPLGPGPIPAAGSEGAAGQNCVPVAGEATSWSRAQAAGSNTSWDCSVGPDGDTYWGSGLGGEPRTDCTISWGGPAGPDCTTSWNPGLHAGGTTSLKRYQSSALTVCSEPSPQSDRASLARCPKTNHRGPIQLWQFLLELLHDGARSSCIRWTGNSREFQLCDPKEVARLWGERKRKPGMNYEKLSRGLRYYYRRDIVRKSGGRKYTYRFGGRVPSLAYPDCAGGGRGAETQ
# How it was run: as §1
# CRX = CRX (Homo sapiens, UniProt O43186 1-299); settings: protein: recombinant; tags: N-terminal GST; dsDNA, one strand shown
# How it was run: as §1
# ELF5 = target: T4, ELF5 (Homo sapiens, UniProt Q9UKW6-2 1-255); settings: protein: recombinant; tags: N-terminal GST; dsDNA, one strand shown
# T4 sequence: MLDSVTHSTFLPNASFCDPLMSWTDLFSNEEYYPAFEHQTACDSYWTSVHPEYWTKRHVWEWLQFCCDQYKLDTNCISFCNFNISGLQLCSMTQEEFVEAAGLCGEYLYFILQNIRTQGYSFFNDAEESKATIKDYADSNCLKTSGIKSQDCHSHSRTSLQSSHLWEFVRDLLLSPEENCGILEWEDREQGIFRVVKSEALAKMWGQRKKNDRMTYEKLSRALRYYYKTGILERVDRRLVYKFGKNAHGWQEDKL
# How it was run: as §1
# HSF1, sequence (Q00613 whole entry): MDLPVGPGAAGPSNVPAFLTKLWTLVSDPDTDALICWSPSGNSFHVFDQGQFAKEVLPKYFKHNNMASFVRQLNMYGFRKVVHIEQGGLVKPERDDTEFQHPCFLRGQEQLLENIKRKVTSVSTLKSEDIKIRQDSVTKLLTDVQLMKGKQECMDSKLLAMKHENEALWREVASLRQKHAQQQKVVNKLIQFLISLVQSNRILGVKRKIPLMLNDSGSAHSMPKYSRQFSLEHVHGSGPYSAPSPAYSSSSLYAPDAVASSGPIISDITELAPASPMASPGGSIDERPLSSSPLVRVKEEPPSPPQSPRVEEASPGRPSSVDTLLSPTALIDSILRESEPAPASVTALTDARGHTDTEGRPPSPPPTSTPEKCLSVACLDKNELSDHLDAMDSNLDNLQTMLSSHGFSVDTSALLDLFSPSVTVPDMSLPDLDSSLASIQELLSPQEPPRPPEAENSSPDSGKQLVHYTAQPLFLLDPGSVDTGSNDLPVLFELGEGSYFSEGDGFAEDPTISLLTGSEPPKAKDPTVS
# CRX, sequence (O43186 whole entry): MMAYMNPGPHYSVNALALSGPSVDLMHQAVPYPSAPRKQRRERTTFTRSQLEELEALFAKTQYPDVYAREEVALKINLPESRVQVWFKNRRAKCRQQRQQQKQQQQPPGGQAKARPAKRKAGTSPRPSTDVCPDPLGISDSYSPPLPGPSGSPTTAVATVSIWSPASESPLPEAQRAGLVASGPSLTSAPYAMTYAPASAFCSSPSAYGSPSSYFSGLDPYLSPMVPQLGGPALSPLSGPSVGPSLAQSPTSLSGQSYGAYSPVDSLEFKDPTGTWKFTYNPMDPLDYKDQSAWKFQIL
Sequence,binding signal (FLI1),binding signal (SPI1),binding signal (FEV),binding signal (HSF1),binding signal (ETV2),binding signal (CRX),binding signal (ELF5)
ATAAGA,"1.02 fold enrichment (6-mer frequency, TF over GST control)","1.13 fold enrichment (6-mer frequency, TF over GST control)","1.01 fold enrichment (6-mer frequency, TF over GST control)","1.54 fold enrichment (6-mer frequency, TF over GST control)","1.03 fold enrichment (6-mer frequency, TF over GST control)","1.97 fold enrichment (6-mer frequency, TF over GST control)","1.02 fold enrichment (6-mer frequency, TF over GST control)"
TTGCCA,"1.07 fold enrichment (6-mer frequency, TF over GST control)","1.07 fold enrichment (6-mer frequency, TF over GST control)","1.11 fold enrichment (6-mer frequency, TF over GST control)","1.01 fold enrichment (6-mer frequency, TF over GST control)",–,"1.06 fold enrichment (6-mer frequency, TF over GST control)","1.04 fold enrichment (6-mer frequency, TF over GST control)"
TCGAGC,"1.02 fold enrichment (6-mer frequency, TF over GST control)",–,–,"1.46 fold enrichment (6-mer frequency, TF over GST control)","1.04 fold enrichment (6-mer frequency, TF over GST control)","1.01 fold enrichment (6-mer frequency, TF over GST control)",–
GTTCGC,"1.06 fold enrichment (6-mer frequency, TF over GST control)","1.04 fold enrichment (6-mer frequency, TF over GST control)","1.06 fold enrichment (6-mer frequency, TF over GST control)","1.12 fold enrichment (6-mer frequency, TF over GST control)","1.11 fold enrichment (6-mer frequency, TF over GST control)",–,"1.01 fold enrichment (6-mer frequency, TF over GST control)"
GCCCGA,"1.12 fold enrichment (6-mer frequency, TF over GST control)","1.01 fold enrichment (6-mer frequency, TF over GST control)","1.07 fold enrichment (6-mer frequency, TF over GST control)","1.1 fold enrichment (6-mer frequency, TF over GST control)",–,–,–
TAGATA,"1.07 fold enrichment (6-mer frequency, TF over GST control)",–,–,"1.46 fold enrichment (6-mer frequency, TF over GST control)","1.12 fold enrichment (6-mer frequency, TF over GST control)","1.48 fold enrichment (6-mer frequency, TF over GST control)",–
GATCTA,"1.12 fold enrichment (6-mer frequency, TF over GST control)","1 fold enrichment (6-mer frequency, TF over GST control)",–,"1.41 fold enrichment (6-mer frequency, TF over GST control)","1.11 fold enrichment (6-mer frequency, TF over GST control)","1.41 fold enrichment (6-mer frequency, TF over GST control)","1.05 fold enrichment (6-mer frequency, TF over GST control)"
ATAAGT,"1.08 fold enrichment (6-mer frequency, TF over GST control)","1 fold enrichment (6-mer frequency, TF over GST control)",–,"1.28 fold enrichment (6-mer frequency, TF over GST control)","1.05 fold enrichment (6-mer frequency, TF over GST control)","1.79 fold enrichment (6-mer frequency, TF over GST control)",–
GTAAGC,"1.02 fold enrichment (6-mer frequency, TF over GST control)",–,–,"1.04 fold enrichment (6-mer frequency, TF over GST control)",–,"1.51 fold enrichment (6-mer frequency, TF over GST control)",–
GATCAA,"1.01 fold enrichment (6-mer frequency, TF over GST control)",–,–,"1.25 fold enrichment (6-mer frequency, TF over GST control)","1.19 fold enrichment (6-mer frequency, TF over GST control)","1.52 fold enrichment (6-mer frequency, TF over GST control)",–
CGTTTA,"1.08 fold enrichment (6-mer frequency, TF over GST control)","1.06 fold enrichment (6-mer frequency, TF over GST control)","1.09 fold enrichment (6-mer frequency, TF over GST control)","1.06 fold enrichment (6-mer frequency, TF over GST control)","1.03 fold enrichment (6-mer frequency, TF over GST control)","1.19 fold enrichment (6-mer frequency, TF over GST control)","1.07 fold enrichment (6-mer frequency, TF over GST control)"
GCTGGT,"1.29 fold enrichment (6-mer frequency, TF over GST control)","1.19 fold enrichment (6-mer frequency, TF over GST control)","1.1 fold enrichment (6-mer frequency, TF over GST control)","1.06 fold enrichment (6-mer frequency, TF over GST control)","1.1 fold enrichment (6-mer frequency, TF over GST control)","1.05 fold enrichment (6-mer frequency, TF over GST control)","1.09 fold enrichment (6-mer frequency, TF over GST control)"
AGATCT,"1.06 fold enrichment (6-mer frequency, TF over GST control)",–,–,"1.47 fold enrichment (6-mer frequency, TF over GST control)","1.11 fold enrichment (6-mer frequency, TF over GST control)","1.33 fold enrichment (6-mer frequency, TF over GST control)",–
TCAATC,"1.08 fold enrichment (6-mer frequency, TF over GST control)","1.06 fold enrichment (6-mer frequency, TF over GST control)",–,"1.13 fold enrichment (6-mer frequency, TF over GST control)","1.13 fold enrichment (6-mer frequency, TF over GST control)","1.33 fold enrichment (6-mer frequency, TF over GST control)",–
GGATCT,"1.08 fold enrichment (6-mer frequency, TF over GST control)","1.02 fold enrichment (6-mer frequency, TF over GST control)",–,"1.07 fold enrichment (6-mer frequency, TF over GST control)",–,"1.15 fold enrichment (6-mer frequency, TF over GST control)","1.17 fold enrichment (6-mer frequency, TF over GST control)"
TAAGCA,"1.08 fold enrichment (6-mer frequency, TF over GST control)",–,"1.04 fold enrichment (6-mer frequency, TF over GST control)","1.29 fold enrichment (6-mer frequency, TF over GST control)",–,"1.7 fold enrichment (6-mer frequency, TF over GST control)","1.02 fold enrichment (6-mer frequency, TF over GST control)"
GATTTA,"1.02 fold enrichment (6-mer frequency, TF over GST control)",–,–,"1.54 fold enrichment (6-mer frequency, TF over GST control)","1.05 fold enrichment (6-mer frequency, TF over GST control)","2.33 fold enrichment (6-mer frequency, TF over GST control)",–
TGAATC,"1.03 fold enrichment (6-mer frequency, TF over GST control)","1.11 fold enrichment (6-mer frequency, TF over GST control)",–,"1.03 fold enrichment (6-mer frequency, TF over GST control)",–,"1.08 fold enrichment (6-mer frequency, TF over GST control)",–
CTAGCC,"1.07 fold enrichment (6-mer frequency, TF over GST control)","1.1 fold enrichment (6-mer frequency, TF over GST control)",–,"1.05 fold enrichment (6-mer frequency, TF over GST control)","1.06 fold enrichment (6-mer frequency, TF over GST control)",–,–
